# Laboratory results as given in PubChem BioAssay AID720650 (Broad Institute, 2013).
# Values without a mark were called inactive. Activity calls are given as the source filed them. How the calls were made is not given here.
# Experiment: Biochemical counterscreen for C difficile toxins, absence of UDPG, inhibitor dose response (AID 720650)
# Conditions: series mostly up to 19.5 µM; activity change, negative = inhibition: at the top concentration
SMILES,"activity change, negative = inhibition",AC50
CC(=O)c1cccc(-c2ccnc3c2CC(C(=O)NCc2ccccc2)O3)c1 (centres undefined),-7.26%,–
CCOC(=O)c1ccc[n+](CC(=O)c2ccc(NC(=O)c3ccccc3)cc2)c1,-0.189%,–
COc1ccc(S(=O)(=O)Nc2ccc3oc(C)c(C(=O)O)c3c2)cc1,–,> 39 µM
CC(=O)N1CC[C@@H]2[C@@H](CO)Nc3ccc(-c4ccccc4)cc3[C@@H]21,–,11.5 µM (active)
Cn1cnnc1SCC(=O)NC1CCCCC1,-1.35%,–
O=c1[nH]nc(-c2ccc(F)cc2)cc1Cc1ccccc1,0.756%,–
O=C(N[C@@H](Cc1c[nH]c2ccccc12)C(=O)O)C1CCN(S(=O)(=O)c2cccs2)CC1,-4.14%,–
O=C(Nc1ccc(N2CCOCC2)c(Cl)c1)c1ccc2c(c1)OCCO2,-12.3%,–
C=CCc1ccc(O)c(-c2ccc(O)c(CC=C)c2)c1,–,> 39 µM
O=C(Nc1ccc(O)cc1)/C(=C/c1ccco1)NC(=O)c1ccccc1,–,14.7 µM (active)
Cc1cc(N/N=C/c2ccncc2)nc2ccccc12,-3.14%,–
O=c1c2oc3nc4c(cc3c2ncn1CCCc1ccccc1)CCCC4,-4.58%,–
C[C@@H]1CN([C@H](C)CO)S(=O)(=O)c2ccc(-c3ccncc3)cc2O[C@@H]1CN(C)Cc1ccc(Oc2ccccc2)cc1,-4.46%,–
CN(C)CC(=O)N1CC[C@@H]2[C@H]1c1cc(-c3ccccc3)ccc1N(C)[C@H]2CO,–,14.1 µM (active)
Cc1cccc(-n2c(=O)c3ccccc3n3c(=S)[nH]nc23)c1C,-17.6%,–
COc1ccc(C2=NS(=O)(=O)N(C)C(C(=O)NCc3ccc4c(c3)OCO4)=C2)cc1OC,-0.875%,–
Cc1nn2cc(-c3cccc(Cl)c3)cnc2c1Br,-5.76%,–
COc1ccccc1C(=O)Nc1cccc(Oc2c(F)c(F)c(F)c(F)c2F)c1,–,> 39 µM
CC(=O)N1CCN(c2ccc(S(C)(=O)=O)cc2[N+](=O)[O-])CC1,-6.37%,–
CN1CCN(/N=C/c2c[nH]c3ccccc23)CC1,–,> 39 µM

SMILES,"activity change, negative = inhibition",AC50
C[C@H](CO)N1C[C@H](C)[C@@H](CN(C)C(=O)Nc2ccc(C(F)(F)F)cc2)Oc2c(NS(=O)(=O)c3cccs3)cccc2C1=O,–,> 39 µM
COc1ccc(/C=C/c2onc(C)c2S(=O)(=O)N2CCC(C(=O)N3CCC(C)CC3)CC2)cc1,-5.37%,–
COc1cc(C(=O)Nc2scc(-c3ccccc3)c2C(=O)O)cc(OC)c1OC,–,13.9 µM (active)
CCCn1c(N)c(C(=O)COC(=O)c2cccc(S(=O)(=O)N3CCOCC3)c2)c(=O)[nH]c1=O,-15.3%,–
Cc1ccc(/C=C/c2onc(C)c2S(=O)(=O)N2CCC(C(=O)N3CCN(C)CC3)CC2)cc1,-9.58%,–
Cc1cc(C(=O)CSc2nnnn2-c2ccccc2)c(C)n1-c1ccc2c(c1)OCO2,-2.26%,–
CC(=O)c1ccc(Nc2ccc(-c3ccccc3F)nn2)cc1,–,> 39 µM
Cc1cnc(C(=O)OCC(=O)N2C(C)CCCC2C)cn1 (centres undefined),5.63%,–
COc1ccccc1C1NC(=O)NC(C)=C1C(=O)OC1CCCCC1 (centres undefined),-13.5%,–
COc1ccccc1Nc1nnc(SCc2cc(=O)n3ccsc3n2)s1,–,> 39 µM
O=C(NCc1nnc2c(C(F)(F)F)cc(Cl)cn12)c1cccnc1,-5.93%,–
Cc1ccc(C(=O)Nc2ncc([N+](=O)[O-])s2)cc1,–,> 39 µM
CCn1cc(C(=O)O)c(=O)c2cc(F)c(N3CCN(C(=S)NC(=O)c4ccccc4Br)CC3)cc21,-9.77%,–
CN1CCN(CC(=O)Nc2cc(N(C)C)nc3ccccc23)CC1,8.85%,–
Cc1cscc1-c1nc(NCC2CC2)nc2ccsc12,7.56%,–
Cc1cc(C=C2C(=O)c3ccccc3C2=O)c(C)n1-c1ccc(C(=O)O)cc1,–,12 µM (active)
CO[C@@H]1CN(C)C(=O)c2cc(NC(=O)NC(C)C)ccc2OC[C@@H](C)N(S(C)(=O)=O)C[C@H]1C,7.43% [at 6.8 µM],–
O=C(C[C@@H]1CC[C@@H]2[C@H](COC[C@@H](O)CN2C(=O)c2ccccn2)O1)NC1CCC1,-2.66%,–
COc1ccccc1N1CC(O)=C(c2nc3ccccc3s2)C1=N,–,> 39 µM
